We go through eleven compounds from PubChem BioAssay.

The test system of assay [1] is Human papillomavirus type 1a protein E7 (residues 44-93). Put plainly: HPV1a E7 fragment binders on microarrays, primary screen, biochemical, small-molecule microarray, residues 44-93, 635 nm fluorescence (AID 1108).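 Also: E7 fragment applied at 1 µg/mL in TBST for 1 h at 4 C; score combines spot fluorescence with its signal to noise ratio.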 The following applies: small-molecule microarray binding, fluorescence 635 nm; higher = more signal.
Assay [2] is described as follows: modulators of HCV replicon luciferase signal, primary screen, HCV replication inhibitor project, Huh7 cells, luciferase reporter (AID 1109).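 Also: huh7 hepatoma cells harbouring a luciferase neomycin HCV replicon reporter; luciferase luminescence as measure of HCV replicon replication; test concentration not given here.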 The following applies: 48 h, higher = more signal. For orientation: In antiviral work, replicon cells carry a viral genome segment that copies itself.
The target in assay [3] is Left-right determination factor 2 (Homo sapiens) (UniProt O00292). Put plainly: LEFTY2 binders on small-molecule microarrays, primary screen, biochemical, small-molecule microarray, 635 nm fluorescence scan (AID 1110). The following applies: LEFTY2 binding, higher = more signal.
Left-right determination factor 2 (Homo sapiens), sequence (O00292 whole entry, looked up): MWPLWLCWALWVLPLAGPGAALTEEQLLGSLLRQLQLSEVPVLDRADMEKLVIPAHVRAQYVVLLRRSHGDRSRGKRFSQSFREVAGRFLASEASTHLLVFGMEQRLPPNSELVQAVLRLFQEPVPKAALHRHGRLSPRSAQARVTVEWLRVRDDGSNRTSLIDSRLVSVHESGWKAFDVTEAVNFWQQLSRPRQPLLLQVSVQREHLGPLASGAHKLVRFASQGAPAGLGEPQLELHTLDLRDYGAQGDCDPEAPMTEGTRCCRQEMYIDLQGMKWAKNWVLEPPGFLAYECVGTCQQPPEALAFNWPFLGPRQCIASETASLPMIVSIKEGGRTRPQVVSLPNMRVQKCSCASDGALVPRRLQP
Assay [4] addresses Calmodulin-1 (Homo sapiens) (UniProt P0DP23). Put plainly: CALM1 binders on microarrays, EGTA buffer, profiling panel, biochemical, small-molecule microarray, Cy5-labelled CALM1 (AID 1111).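 Also: labelled calmodulin applied in Tris saline Tween buffer holding calcium plus EGTA and DTT.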 As to conditions: Cy5-CALM1 binding fluorescence, higher = more signal.
Assay [5] has the same target. Put plainly: calcium-bound CALM1 binders on microarrays, profiling panel, artefact control for SMM control-protein annotation, biochemical, small-molecule microarray, Cy5-labelled CALM1, plus calcium (AID 1112).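 Also: score merges spot fluorescence with signal to noise from triplicate slides.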 As to conditions: Cy5-CALM1 binding fluorescence, higher = more signal.
Assay [6] is described as follows: small-molecule microarray binders of probe aWnt5a, primary screen, biochemical, biotinylated probe, 635/667 nm fluorescence (AID 1113).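 Also: score merges 667 nm fluorescence intensity with signal-to-noise per printed feature.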 As to conditions: higher = more signal.
Assay [7] can be described thus: small-molecule microarray binders of probe aShh, primary screen, biochemical, biotinylated probe, 635/667 nm fluorescence (AID 1114).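 Also: probe is biotin-labelled aShh protein from a stem cell growth factor screen; measures binding of labelled protein to compounds printed on the slide; score merges feature fluorescence at 667 nm with signal-to-noise.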 The following applies: higher = more signal.
A short description of assay [8]: small-molecule microarray binders of probe aNog, primary screen, biochemical, biotinylated probe, 635/667 nm fluorescence (AID 1115).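 Also: probe is biotinylated aNog protein used at 0.15 µg/mL for 1 h at 4 C; z-score combines 667 nm fluorescence of each spot with its signal to noise.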 As to conditions: higher = more signal.
The target of assay [9] is Torsin-1A-interacting protein 1 (Homo sapiens) (UniProt Q5JTV8). Put plainly: LAP1 binders from COS7 cell lysate, primary screen, small-molecule microarray, 635/667 nm fluorescence (AID 1116). The following applies: COS7-hLAP1 lysate binding, 635 nm fluorescence, higher = more signal.
Torsin-1A-interacting protein 1 (Homo sapiens), sequence (Q5JTV8 whole entry, looked up): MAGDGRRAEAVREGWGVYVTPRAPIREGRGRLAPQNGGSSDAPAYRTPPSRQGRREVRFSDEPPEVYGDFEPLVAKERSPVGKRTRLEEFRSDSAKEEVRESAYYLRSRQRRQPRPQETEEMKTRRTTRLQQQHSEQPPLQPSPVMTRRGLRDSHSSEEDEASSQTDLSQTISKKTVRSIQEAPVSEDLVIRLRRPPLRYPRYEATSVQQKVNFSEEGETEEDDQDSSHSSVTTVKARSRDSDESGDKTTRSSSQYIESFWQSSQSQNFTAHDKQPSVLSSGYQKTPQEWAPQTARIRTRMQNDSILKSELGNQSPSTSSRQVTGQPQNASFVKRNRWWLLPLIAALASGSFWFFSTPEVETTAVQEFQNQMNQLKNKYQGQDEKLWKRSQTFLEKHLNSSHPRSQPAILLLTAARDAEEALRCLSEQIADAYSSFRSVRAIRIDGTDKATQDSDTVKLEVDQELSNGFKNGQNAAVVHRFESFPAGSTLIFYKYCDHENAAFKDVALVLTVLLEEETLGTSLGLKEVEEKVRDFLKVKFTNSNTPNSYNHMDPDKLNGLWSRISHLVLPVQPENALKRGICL
Assay [10] has as its target Alpha-bungarotoxin (Bungarus multicinctus) (UniProt P60615). Put plainly: alpha-bungarotoxin binders on microarray, profiling panel, artefact control for SMM control protein annotation, biochemical, small-molecule microarray, Alexa647 label, 635/667 nm fluorescence (AID 1117). As to conditions: alpha-BTX-A647 binding fluorescence, higher = more signal.

Alpha-bungarotoxin (Bungarus multicinctus), sequence (P60615 whole entry, looked up): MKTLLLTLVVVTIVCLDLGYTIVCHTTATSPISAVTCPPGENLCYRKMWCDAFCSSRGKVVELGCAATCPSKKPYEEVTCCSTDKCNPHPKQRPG

Consider `COC(=O)[C@@]1(Cc2ccc(OC)cc2)[C@H]2c3cc(C(=O)N4CCCC4)n(Cc4ccccc4)c3C[C@H]2CN1C(=O)c1ccccc1`, for which the composite z-score in assay [1] stood at 1.16; in assay [3], 0.117; in [4], 2.3; in assay [5] it was 0.817; in assay [6], 1.29; in assay [7] it was 2.49. In addition, the composite z-score was found to be 2.87 in [8], 0.0976 in [9] and 0.75 in assay [10]. Moreover, in assay [2], the z-score was -1.76.

As to `COc1ccc(CCN2C(=O)[C@@]3(Cc4ccccc42)c2ccccc2C(=O)N(Cc2ccccc2C(F)(F)F)[C@H]3c2ccc(CO)cc2)cc1`, the composite z-score in assay [1] is 0.291; in [3] it was 0.0259; in assay [4], 0.238; in assay [5] it was -0.839; in [6], -0.158; in assay [7], 0.0796. Besides, the composite z-score is -0.258 in assay [8], 0.0645 in assay [9] and 0.88 in [10]. For the same compound, the z-score in assay [2] was -0.961.

Turning to `CN1C(=O)C2C=CC(C(O)c3cccs3)N(Nc3ccccc3)C2C1=O` (stereo not given), the composite z-score in [1] was 0.548; in assay [3], 0.0032; in assay [4], 0.041; in assay [5], -0.591; in [6] it was 0.211; in assay [7], 0.265. In addition, the figures for the composite z-score in [8], in assay [9] and in assay [10] were 0.0924, 0.558 and 0.336, respectively. Besides, in assay [2], the z-score is -0.304.

On to `COCCCN1C(=O)[C@@]2(c3ccc([N+](=O)[O-])cc3)CC(=O)N(C3CCCCC3)[C@@H]2c2ccc(CO)cc21`, for which the composite z-score in [1] is 0.215; in assay [3], 0.289; in assay [4], -0.463; in assay [5], -1.17; in assay [6], -0.096; in assay [7] it was -0.223. In addition, the composite z-score in [8] came to 0.439; in [9], 0.0951; in assay [10], 0.467. In addition, the z-score in assay [2] was -1.4.

In the case of `CS(=O)(=O)CCOC(=O)C1=CC(CCCO)=CC(c2ccc(CN3CCCC3)cc2)N(Cc2cc3c(cc2Br)OCO3)C=C1C(=O)OCCS(C)(=O)=O` (stereo not given), the composite z-score in assay [1] came to 0.981; in assay [3] it was 0.538; in assay [4], 1.33; in [5], 0.484; in assay [6], 0.0765; in assay [7], 0.171. The composite z-score was 1.27 in assay [8], 2.44 in assay [9] and 1.62 in assay [10]. Also, the z-score in assay [2] is -2.33.

In the case of `CCOC(=O)C[C@H]1[C@H](OC(=O)c2cc3ccccc3oc2=O)[C@@H](NC(=O)C2CCCCC2)c2cc(OCCCO)ccc2N1C(=O)c1ccccc1`, the composite z-score in [1] is 0.992; in assay [3] it was 0.493; in assay [4], -0.105; in [5], -0.236; in assay [6], -0.0405; in assay [7], -0.138. Moreover, the composite z-score is -0.266 in assay [8], 0.294 in assay [9] and -0.0403 in assay [10]. Also, the z-score in assay [2] was -0.947.

Take `CCCCCN1CC=CC23O[C@@H]4/C=C\CCCOC(=O)C4[C@H]2C(=O)N(C(CO)C(C)C)[C@@H]3C1=O` (stereo not given in full): the composite z-score was -0.453 in [1]; -0.358 in [3]; -0.33 in [4]; -0.272 in assay [5]; -0.0107 in [6]; -0.416 in assay [7]. Also, the composite z-score in assay [8] is -0.158; in assay [9] it was 0.174; in assay [10] it was -0.0063. This compound gave a z-score in [2] of 0.568.

Regarding `C=CCC(OC(C)=O)[C@@H]1[C@@H](N(Cc2ccc(-c3cccc(C(F)(F)F)c3)o2)C(=O)c2ccc(-c3ccccc3)cc2)c2cc(OCCCO)ccc2N1C(=O)c1ccc(-c2ccccc2)cc1` (stereo not given in full), the composite z-score in assay [1] was -0.165; in [3], -0.15; in assay [4], -0.104; in [5] it was 1.35; in assay [6], 0.0214; in assay [7] it was 0.275. Also, the composite z-score in assay [8] was 0.26; in assay [9], -0.228; in [10], 0.288. Besides, the z-score in [2] was -0.614.

Turning to `CC(C)C[C@@H]1NC(=O)[C@H]2C[C@@H](C(=O)NCCCCCCN)[C@@H](c3ccc(O)cc3)N2C1=O`, the composite z-score in assay [1] is 0.302; in [3], 0.057; in assay [4], 0.143; in assay [5] it was 0.307; in assay [6] it was 0.055; in assay [7] it was -0.214. Further, the figures for the composite z-score in assay [8], in assay [9] and in assay [10] were 0.103, 1.13 and 0.585, respectively. In assay [2], this compound gave a z-score of 0.742.

Consider `C=CCOC(=O)[C@@H]1[C@H]2C(=O)O[C@H](c3ccccc3)[C@H](c3ccccc3)N2[C@H](c2ccc(OCCOC(=O)[C@@H]3C[C@@H]4C(=O)N5CCC[C@H]5C(=O)N4[C@@H]3c3ccc(O)cc3)cc2)[C@@]12C(=O)Nc1ccc(I)cc12`, for which the composite z-score is 1.33 in [1]; 0.761 in [3]; 2.06 in assay [4]; 0.481 in assay [5]; -0.145 in assay [6]; -0.0793 in [7]. Moreover, the values for the composite z-score in assay [8], in assay [9] and in [10] were -0.331, 1.4 and 0.327, respectively. In addition, in assay [2], the z-score was -0.64.

For the compound `[N-]=[N+]=NCc1ccccc1[C@@H]1OC(c2ccc(OCCCO)cc2)=N[C@]1(CCS(=O)(=O)c1ccccc1)C(=O)NCCN1CCOCC1`, the composite z-score in assay [1] was 1.5; in assay [3] it was 0.623; in [4] it was 1.65; in [5] it was -0.173; in assay [6] it was 0.132; in [7] it was 0.323. Besides, the composite z-score is 1.17 in assay [8], 2.04 in assay [9] and 1.95 in assay [10]. Also, in [2], the z-score is -0.351.
